Test results published in ChEMBL document CHEMBL3988442, “University of Dundee, Small-Polar-MMV Screening Library” (2021).

Biological target: AMP-activated protein kinase, AMPK (Homo sapiens) (UniProt P54646+O43741+P54619+Q9UGJ0+Q9Y478+Q13131+Q9UGI9)
Assay: AMP-dependent Kinase enzyme assay. An in vitro enzyme assay that detects ADP turnover that is directly proportional to AMPK activity. This uses naive AMPK that is activated during the assay with MK-8722
Type: functional
Set-up: scale not given: direction of the effect not stated beside the values
Conditions: 30 µM

Row | Compound | Percent Effect
1 | CN(C)c1cc(N(C)Cc2cc(C(C)(C)C)n[nH]2)ncn1 | -16.4%
2 | CN(CCOc1ccc(C#N)cc1)CC1CCS(=O)(=O)C1 (stereo not given) | 7.94%
3 | Cc1cc(C)n(-c2cccc(NC(=O)N3CCC[C@@H]3CO)c2)n1 | -5.07%
4 | Cc1cc(N(C)CC2COc3ccccc3O2)nc(C)n1 (stereo not given) | 1.48%
5 | COC(=O)c1ccc2c(c1)CCCN2S(=O)(=O)c1cn(C)c(C)n1 | -5.88%
6 | CCN1CCC(CC(=O)NCCc2nc(O)cc(O)n2)CC1 | -0.635%
7 | Cc1cc(N2CCC(n3cc(CN4CCSCC4)nn3)CC2)ccn1 | 2.21%
8 | CCC(C)Oc1ccc(CNCCNC(C)=O)cc1OC (stereo not given) | 2.89%
9 | Cc1cc(=O)[nH]c(-n2nc(-c3ccccc3)cc2N)n1 | -11.4%
10 | O=C(Cc1ccc(Cl)cc1)N[C@@H]1CCC[C@@H](O)[C@@H]1O | 22.5%
11 | CCN(C)C[C@@H]1CN(Cc2cnc3c(S(C)(=O)=O)cnn3c2)C[C@@H]1CO | -11.4%
12 | Fc1ccc(N2CCCN(c3ccc(Cn4ccnc4)cn3)CC2)cc1 | -3.34%
13 | CCN(CC(=O)NC)C(=O)c1csc(Cc2ccccc2)n1 | -5.87%
14 | Cc1ccc(C(C)NC(=O)N2CCCN(CC(F)F)CC2)s1 (stereo not given) | -1.15%
15 | CCC(NC(=O)C(C)(C)C)c1ccccc1C (stereo not given) | 5.82%
16 | COC(CNC(=O)c1ccc[nH]1)c1cccc(Cl)c1 (stereo not given) | 1.53%
17 | CO[C@H]1CN(Cc2c(C)ccc3ncccc23)CC[C@H]1N | 1.31%
18 | COCCN1CCN(C(=O)C(c2cccc(F)c2)N(C)C)CC1 (stereo not given) | -5.71%
19 | COCC1CCN(C(=O)c2cc(O)nc(CC(C)C)c2)CC1 | -1.75%
20 | COc1ncccc1-c1cc(C(N)=O)ccn1 | 1.56%
21 | CNC(=O)C(c1cccc(Cl)c1)C(C)C (stereo not given) | -6.65%
22 | COC(=O)c1ccc(N(C(=O)c2ccncc2)C(C)C)c(C)c1 | -1.62%

Row | Compound | Percent Effect
23 | COCc1ncc(CN2CCC3(CCNC(=O)CC3)CC2)cn1 | 0.0611%
24 | CSc1ccc(NC(=O)Cn2cc(NC(C)=O)cn2)cc1 | -11.9%
25 | CCCC(=O)Nc1cccc([C@H]2C[C@@H](NC(C)=O)CCO2)c1 | 13.7%
26 | Cc1cc(CN(CC(N)=O)CC(C)C)on1 | -2.52%
27 | Cc1ccc(C(=O)NC2CCCN(CC(N)=O)C2)c(=O)[nH]1 (stereo not given) | 2.52%
28 | NC(=O)C(NC1CCN(Cc2ccc(F)cc2)CC1)c1ccccc1 (stereo not given) | -4.88%
29 | Cc1cc(Cl)c(C)c(S(=O)(=O)N2CCN(Cc3ccccn3)CC2)c1Cl | 1.09%
30 | Cn1nccc1CN1CCOC(c2cccc(Nc3ccccn3)n2)C1 (stereo not given) | 5.54%
31 | CC(=O)N1CCCN(C(=O)NC(C)Cn2ccnc2)CC1 (stereo not given) | -5.96%
32 | CC(C)[C@H]1CN(Cc2nccn2C)C[C@@H]1NC(=O)COCC(N)=O | 9.37%
33 | Cc1[nH]nc(CCC(=O)N2CCc3ncnc(NCCO)c3CC2)c1C | 3.08%
34 | CN(C)Cc1cnn(-c2ccccc2C(=O)NCCC2CCCN2C)c1 (stereo not given) | 5.44%
35 | COc1ccc2c(c1)CCCN(CC(=O)NCC1CCCO1)C2 (stereo not given) | -4.46%
36 | CN(C)CCNC(=O)CCC1CCN(C(=O)c2ccc(O)cn2)CC1 | 7.4%
37 | COC(=O)c1cc2n(n1)CCN(C(=O)c1csc(CN(C)C)n1)C2 | 1.89%
38 | COC1CCCOC12CCN(C(=O)NCc1ccco1)CC2 (stereo not given) | 13%
39 | O=C(CCCn1cccn1)N1CCCC(n2cncn2)C1 (stereo not given) | 5.88%
40 | Cc1ccc(S(=O)(=O)Cc2nnc(C)n2C)cc1 | 6.55%
41 | CCOC(=O)C1(NCC(=O)Nc2cc(C)ccc2OC)CCCC1 | 0.781%
42 | CCCNc1ncc(CN2CCOC(Cc3cccc(F)c3)C2)cn1 (stereo not given) | 6.84%
43 | CC(NC(=O)NCc1cccnc1N(C)C)c1cccs1 (stereo not given) | -8.61%
44 | O=C(NCCC1CN(C2CCCC2)CCO1)c1cc(=O)[nH]c(=O)[nH]1 (stereo not given) | -0.888%

Row | Compound | Percent Effect
45 | N#Cc1cccc(S(=O)(=O)NC2CCN(CC(F)(F)F)C2)c1 (stereo not given) | -2.39%
46 | CC(C)NC(=O)C1(Cc2ccccc2-c2cncnc2)CCCNC1 (stereo not given) | 18.8%
47 | CN(CCc1ccccn1)c1cnn(C)c(=O)c1Br | -11.5%
48 | CC(C)OCCCNC(=O)CN1CCN(c2nccs2)C(C)C1 (stereo not given) | 13.6%
49 | CS(=O)(=O)NCCN1CCSCC1c1ccc(Cl)cc1 (stereo not given) | 1.33%
50 | CCCS(=O)(=O)NCc1nc(C)cc(N2CCCC2)n1 | 4.77%
51 | COc1cc(N(C)CCCn2nc(C)cc2C)ncn1 | 13.8%
52 | CSCCC(=O)N1CCN(CC(C)O)CC1 (stereo not given) | -1.95%
53 | Cc1ccc(CN(CCN(C)C)Cc2c(C)nc3sccn23)o1 | 14.3%
54 | O=C(NC1CCCC1)c1cc(Cn2cnc3ccccc32)on1 | 0.401%
55 | O=C(NCCCNc1cccnc1)c1ccc2nccn2c1 | -8.67%
56 | CS(=O)(=O)CC1(CNc2c(C#N)cnc3ccc(Cl)cc23)CC1 | 5.05%
57 | CCC(O)CN1CCN(C(=O)CCSC)CC1 (stereo not given) | -2.43%
58 | CNC(=O)c1sc2ncccc2c1C1CCN(C(=O)CCOC)C1 (stereo not given) | 21.5%
59 | COCC(C)(O)CNC(=O)c1cc(-c2cc(OC)ccc2OC)nn1C (stereo not given) | 1.19%
60 | Cc1cc(CNCC2(O)CCOCC2)ccc1Br | -7.22%
61 | c1nc(N2CCCC2)ncc1CN1CCCC(CN2CCCCC2)C1 (stereo not given) | -7.34%
62 | CC(C)c1ccc(CN2CCCC3(CC2)CN(C)C(=O)O3)cc1 (stereo not given) | 9.6%
63 | CC(=O)N1CCCC1CCc1ccnc(-c2cncnc2)c1 (stereo not given) | 22.4%
64 | O=C(CCn1ccnc1)N1CCC(c2nnc(-c3ccccn3)o2)CC1 | 1.44%
65 | CN1C[C@H](c2ccccc2)[C@H]2CN(C(=O)Cc3ccc(O)cc3)CC[C@H]21 | 4.46%
